Here are results for 23 compounds from PubChem BioAssay (NCATS).

Molecules are shown by their SMILES. Results filed as inconclusive are left out. Activity calls are given as the source filed them. Unless noted, the call rests on the fitted dose curve; in most records, active means well fitted curve in the direction sought with a large enough effect; inconclusive means small, poorly fitted or top-dose-only effect, or another doubt; inactive means no such curve, though single readings can be large; an effect the other way counts as inactive or inconclusive.

For experiment [1], the target named is D(1A) dopamine receptor (Homo sapiens) (UniProt P21728). The experiment can be described thus: HTS Assay for Allosteric Agonists of the Human D1 Dopamine Receptor: Primary Screen for Potentiators (AID 488982). Further: 0% is about no effect. A digest of the protocol:
(§1)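 Tetracycline-induced HEK293 Trex D1 cells with forced coupling to calcium, loaded with no-wash calcium dye; kinetic fluorescence read 180 s after compound addition for agonism, then a further 180 s after an EC20 dopamine challenge for potentiation.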

For experiment [2] the target is unchanged. The experiment can be described thus: HTS Assay for Allosteric Agonists of the Human D1 Dopamine Receptor: Primary Screen for Antagonists (AID 488983).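 Further: calcium flux response to an EC80 dopamine challenge measured with no-wash dye; nearly all actives have a fitted effect of over 65% in size.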 Further: potency means the concentration at half of the fitted maximal effect. A digest of the protocol: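 Cells are induced with tetracycline and incubated overnight at 30 C, then loaded with calcium dye for 30 to 90 minutes at room temperature. Compound addition is followed by a 180 s read, then an EC80 dopamine addition and another 180 s read.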

A short description of experiment [3]: Validation screen for small molecules that induce genotoxicity in human embryonic kidney (HEK293T) cells expressing luciferase-tagged ELG1 (AID 493106). Further: 0% is about no effect. In outline: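 Luminescence from an ELG1-luciferase fusion serves as the read-out, rising when genetic stress elevates ELG1 protein. HEK293T reporter cells (2,000 per well) received 23 nL compound, incubated 16 hr at 37 °C, then ONE-Glo for 30 min at room temperature.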

Experiment [4] can be described thus: Nrf2 qHTS screen for inhibitors: Validation (AID 493153; active means well fitted inhibition curve with a large enough effect in the main read-out, with a control signal flat, not every such curve was filed as active; further: potency means the concentration at half of the fitted maximal effect). The settings on record: Potency: luciferase luminescence; viability change: measured here: cytotoxicity max response. In outline: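 Luminescence from an ARE-firefly luciferase reporter in A549 cells gives Nrf2 inhibition; an earlier CellTiter-Fluor fluorescent read flags cytotoxicity. Cells in 5% FBS OPTI-MEM received compound dilution series for 18-24 h at 37°C.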
(In general: In qHTS, concentration-response curves come from the screen itself.)

The target in experiment [5] is Thyrotropin-releasing hormone receptor (Homo sapiens) (UniProt P34981). The experiment can be described thus: qHTS for Small Molecule Agonists and Allosteric Enhancers of Human TRH Receptor: Validation Screen for Agonists (AID 493127;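 active means calcium activation more than 3 SD above the typical response in the agonist read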;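 further: intracellular calcium rise by fluo-8 fluorescence before TRH EC20 addition; 0% is about no effect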). As to conditions: TRH receptor agonist cell assay; at 2 µM; stronger effect = higher value. A digest of the protocol:
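Cells 2000/well, 10% FCS, 18 h 33.5C/5% CO2 → fluo-8 Ca dye, RT 30 min–1.5 h → FDSS baseline 10 × 1 s → compound added → 230 cycles (1 s/cycle) agonist mode. TRH controls.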

The target of experiment [6] is D(1A) dopamine receptor (Homo sapiens) (UniProt P21728). The experiment can be described thus: HTS Assay for Allosteric Agonists of the Human D1 Dopamine Receptor: Primary Screen for Agonists (AID 488981). Further: potency means the concentration at half of the fitted maximal effect. On activation: 0% is about no effect. A digest of the protocol: as §1
Chain of D(1A) dopamine receptor (Homo sapiens) (P21728 whole entry, looked up, the tested form may be a part): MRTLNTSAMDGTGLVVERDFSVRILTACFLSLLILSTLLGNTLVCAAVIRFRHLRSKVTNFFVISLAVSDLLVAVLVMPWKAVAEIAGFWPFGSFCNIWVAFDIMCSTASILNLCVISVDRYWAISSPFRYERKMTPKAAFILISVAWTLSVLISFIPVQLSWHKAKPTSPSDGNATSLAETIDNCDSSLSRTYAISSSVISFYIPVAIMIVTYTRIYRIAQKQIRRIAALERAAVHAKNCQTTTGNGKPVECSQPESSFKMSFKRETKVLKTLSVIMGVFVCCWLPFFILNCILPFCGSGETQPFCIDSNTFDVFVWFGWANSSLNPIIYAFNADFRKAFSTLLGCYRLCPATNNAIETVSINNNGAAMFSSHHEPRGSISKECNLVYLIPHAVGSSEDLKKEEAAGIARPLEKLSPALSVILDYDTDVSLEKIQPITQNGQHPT
Experiment [7] concerns the target ATPase family AAA domain-containing protein 5 (Homo sapiens) (UniProt Q96QE3). The experiment can be described thus: Validation screen for small molecules that inhibit ELG1-dependent DNA repair in human embryonic kidney (HEK293T) cells expressing luciferase-tagged ELG1 (AID 493107). Further: nearly all actives have a fitted effect of over 70% in size. Further: potency means the concentration at half of the fitted maximal effect. In outline:
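Luminescence from ONE-Glo, developed 30 min at room temperature, served as read-out of ELG1-luciferase levels. Beforehand, reporter HEK293T cells received 5-fluorouridine plus test compound for 16 hr at 37 °C.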

Experiment [8] concerns the target ATP-dependent 6-phosphofructokinase (Trypanosoma brucei brucei) (UniProt O15648). The experiment can be described thus: qHTS Assay to Find Inhibitors of T. brucei phosphofructokinase: hit validation (AID 492961).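 Further: luminescence reports ADP formed as PFK phosphorylates fructose-6-phosphate with ATP; series mostly up to about 51 µM; on the % scale 0 is the no-effect control and ±100 the full control effect.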 In outline:
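Compounds titrated; %activity normalized to 0x and 1x enzyme controls, curve-fitted. Readout: ADP-Glo luminescence after 45 min room-temperature reaction of 1.25 nM PFK, 0.1 mM ATP, 0.5 mM F6P, pH 8.0.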

Chain of ATP-dependent 6-phosphofructokinase (Trypanosoma brucei brucei) (O15648 whole entry, looked up): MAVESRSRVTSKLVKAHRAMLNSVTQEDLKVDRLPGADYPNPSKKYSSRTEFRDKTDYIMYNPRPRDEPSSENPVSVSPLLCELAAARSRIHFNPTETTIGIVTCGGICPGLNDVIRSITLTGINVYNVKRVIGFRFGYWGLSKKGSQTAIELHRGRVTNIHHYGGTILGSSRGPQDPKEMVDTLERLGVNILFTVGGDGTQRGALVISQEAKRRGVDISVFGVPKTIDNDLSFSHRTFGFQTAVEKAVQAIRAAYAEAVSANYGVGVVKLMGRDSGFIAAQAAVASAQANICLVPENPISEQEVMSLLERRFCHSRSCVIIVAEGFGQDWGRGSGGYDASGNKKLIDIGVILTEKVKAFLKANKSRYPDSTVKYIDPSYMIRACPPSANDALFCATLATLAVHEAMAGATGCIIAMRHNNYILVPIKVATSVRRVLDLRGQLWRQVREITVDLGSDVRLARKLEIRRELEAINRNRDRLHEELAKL
Chain of ATPase family AAA domain-containing protein 5 (Homo sapiens) (Q96QE3 whole entry, looked up, the tested form may be a part): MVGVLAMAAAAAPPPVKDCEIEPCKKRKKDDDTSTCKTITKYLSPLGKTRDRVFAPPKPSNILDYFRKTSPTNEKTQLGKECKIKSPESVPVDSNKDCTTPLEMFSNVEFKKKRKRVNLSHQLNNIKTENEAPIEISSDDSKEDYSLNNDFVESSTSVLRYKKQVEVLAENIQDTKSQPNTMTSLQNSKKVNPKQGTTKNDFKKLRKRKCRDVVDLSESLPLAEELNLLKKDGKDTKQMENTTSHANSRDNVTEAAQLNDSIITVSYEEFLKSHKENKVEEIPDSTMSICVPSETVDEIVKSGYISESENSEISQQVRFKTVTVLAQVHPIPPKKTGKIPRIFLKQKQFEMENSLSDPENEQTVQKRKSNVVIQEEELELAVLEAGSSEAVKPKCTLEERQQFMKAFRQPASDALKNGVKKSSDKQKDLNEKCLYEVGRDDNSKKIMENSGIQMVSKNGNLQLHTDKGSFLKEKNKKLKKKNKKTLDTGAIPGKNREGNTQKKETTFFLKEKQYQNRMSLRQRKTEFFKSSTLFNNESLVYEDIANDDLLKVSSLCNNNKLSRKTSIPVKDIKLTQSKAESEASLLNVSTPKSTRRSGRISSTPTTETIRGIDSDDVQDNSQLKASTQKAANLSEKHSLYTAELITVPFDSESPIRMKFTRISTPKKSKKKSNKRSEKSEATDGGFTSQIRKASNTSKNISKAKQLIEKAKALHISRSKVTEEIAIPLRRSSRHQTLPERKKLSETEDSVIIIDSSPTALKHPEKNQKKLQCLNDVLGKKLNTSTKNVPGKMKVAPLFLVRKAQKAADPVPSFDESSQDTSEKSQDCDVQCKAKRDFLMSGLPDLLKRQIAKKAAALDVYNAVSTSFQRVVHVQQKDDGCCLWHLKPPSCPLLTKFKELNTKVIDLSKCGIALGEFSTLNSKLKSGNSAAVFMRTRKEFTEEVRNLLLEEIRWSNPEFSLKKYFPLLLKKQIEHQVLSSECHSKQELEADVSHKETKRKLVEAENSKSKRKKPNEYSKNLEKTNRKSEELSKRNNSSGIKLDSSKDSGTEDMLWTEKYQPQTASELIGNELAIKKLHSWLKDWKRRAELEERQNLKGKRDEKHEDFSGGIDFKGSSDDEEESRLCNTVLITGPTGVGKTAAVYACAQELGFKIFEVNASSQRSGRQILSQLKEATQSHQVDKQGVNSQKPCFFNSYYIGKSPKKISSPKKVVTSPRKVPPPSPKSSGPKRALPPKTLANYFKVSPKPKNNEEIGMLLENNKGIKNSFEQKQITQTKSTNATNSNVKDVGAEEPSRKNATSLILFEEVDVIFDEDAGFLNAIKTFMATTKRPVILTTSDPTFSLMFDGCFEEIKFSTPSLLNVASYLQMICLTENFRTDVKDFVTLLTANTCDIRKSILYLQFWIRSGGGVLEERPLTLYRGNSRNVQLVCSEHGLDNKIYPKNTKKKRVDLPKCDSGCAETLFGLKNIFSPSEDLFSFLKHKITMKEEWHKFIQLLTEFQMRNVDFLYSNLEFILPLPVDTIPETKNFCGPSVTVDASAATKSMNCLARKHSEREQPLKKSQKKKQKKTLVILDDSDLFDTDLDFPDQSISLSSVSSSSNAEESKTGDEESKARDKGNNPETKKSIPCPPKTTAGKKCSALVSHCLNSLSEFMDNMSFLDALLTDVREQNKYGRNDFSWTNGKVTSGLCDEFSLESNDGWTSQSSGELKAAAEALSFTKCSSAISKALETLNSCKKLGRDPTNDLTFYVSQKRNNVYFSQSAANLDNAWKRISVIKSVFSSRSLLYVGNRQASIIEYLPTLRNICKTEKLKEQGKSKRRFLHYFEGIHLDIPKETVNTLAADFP
Chain of Thyrotropin-releasing hormone receptor (Homo sapiens) (P34981 whole entry, looked up): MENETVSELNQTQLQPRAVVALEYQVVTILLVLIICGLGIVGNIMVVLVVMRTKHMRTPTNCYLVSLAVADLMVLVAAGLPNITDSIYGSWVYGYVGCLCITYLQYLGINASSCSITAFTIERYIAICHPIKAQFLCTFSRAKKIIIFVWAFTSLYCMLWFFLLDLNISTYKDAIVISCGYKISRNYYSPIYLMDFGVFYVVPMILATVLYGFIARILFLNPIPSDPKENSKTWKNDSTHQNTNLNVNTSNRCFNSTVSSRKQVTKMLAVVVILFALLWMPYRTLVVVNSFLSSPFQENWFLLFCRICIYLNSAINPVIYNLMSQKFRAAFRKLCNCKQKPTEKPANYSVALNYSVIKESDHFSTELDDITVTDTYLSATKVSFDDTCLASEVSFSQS

In the case of `COc1ccccc1N1CCN(CCN(C(=O)c2ccc(I)cc2)c2ccccn2)CC1`, the Potency result in experiment [1] and in experiment [3] was “inactive” throughout. Further, the Potency in experiment [2] is 5.62 µM (active); in experiment [4] it was 14.6 µM (active). Besides, the viability change in experiment [4] was -4.45%.
For `Cc1nc2sccn2c(=O)c1CCN1CCC(=C(c2ccccc2)c2ccc(F)cc2)CC1`, the Potency result in experiment [1], in experiment [3] and in experiment [4] was “inactive” in each case. Further, the viability change in experiment [4] was determined as 0.941%.
As to `CC(C)NCC(O)COc1cccc2ccccc12` (stereo not given), the Potency result in experiment [1], in experiment [2], in experiment [3] and in experiment [4] was “inactive” throughout. Besides, the activation in experiment [5] was 2.25% (inactive). The viability change in experiment [4] turned out to be 6.42%.
Regarding `Clc1ccc(N2CCN(Cc3cc4ccccn4n3)CC2)cc1`, the Potency result in experiment [6], in experiment [1], in experiment [2], in experiment [7] and in experiment [4] was “inactive” each time. The viability change in experiment [4] is 2.97%.
Take `CCN(CC)c1ncnc2c1ncn2[C@@H]1O[C@H](COP(=O)(O)OP(=O)(O)C(Br)(Br)P(=O)(O)O)[C@@H](O)[C@H]1O`: the Potency entry in experiment [1], in experiment [2], in experiment [3], in experiment [7] and in experiment [4] was “inactive” throughout. Further, in experiment [4], the viability change is -6.83%.
Consider `CCCCC#Cc1nc(NC)c2ncn([C@@H]3O[C@H](CO)[C@@H](O)[C@H]3O)c2n1`, for which the Potency result in experiment [1], in experiment [2], in experiment [7] and in experiment [4] was “inactive” throughout. Also, the viability change in experiment [4] worked out at 2.21%.
`c1ccc2sc(SN3CCOCC3)nc2c1`: in experiment [8], the compound was called inactive.
In the case of `Nc1nc(Cl)nc2c1ncn2[C@@H]1O[C@H](COP(=O)(O)OP(=O)(O)OP(=O)(O)O)[C@@H](O)[C@H]1O`, the Potency in experiment [6] was 0.891 µM (active). Further, the Potency result in experiment [1], in experiment [7] and in experiment [4] was “inactive” each time. For the same compound, the viability change in experiment [4] came out at 3.12%.
As to `CO/N=C(\C(=O)N[C@@H]1C(=O)N2C(C(=O)O)=C(COC(C)=O)CS[C@H]12)c1csc(N)n1`, the Potency entry in experiment [1], in experiment [2], in experiment [3] and in experiment [4] was “inactive” in each case. Moreover, the viability change in experiment [4] is -5.9%.
On to `Nc1nc(SCc2ccc([N+](=O)[O-])cc2)c2ncn([C@@H]3O[C@H](CO)[C@@H](O)[C@H]3O)c2n1`, for which the Potency entry in experiment [6], in experiment [1], in experiment [2] and in experiment [4] was “inactive” each time. Besides, in experiment [7], the Potency was 0.146 µM (active). The viability change in experiment [4] worked out at 12.2%.
Turning to `O=C(c1ccc(OCCCc2cnc[nH]2)cc1)C1CC1`, the Potency entry in experiment [1], in experiment [2] and in experiment [4] was “inactive” each time. In addition, the viability change in experiment [4] is -3.26%.
Consider `CSc1ccccc1N1CCN(CCCCCC(=O)NC2CCCc3ccccc32)CC1` (stereo not given), for which the Potency result in experiment [1] was “inactive”. Moreover, the Potency in experiment [2] is 2 µM (active).
As to `OC[C@H]1O[C@@H](n2cnc3c(NC4CCCC4)ncnc32)[C@H](O)[C@@H]1O`, the Potency result in experiment [1], in experiment [2], in experiment [7] and in experiment [4] was “inactive” each time. Moreover, the viability change in experiment [4] was -2.89%.
In the case of `CNC(=O)[C@H]1O[C@@H](n2cnc3c(NCc4ccc(N)cc4)ncnc32)[C@H](O)[C@@H]1O`, the Potency entry in experiment [1], in experiment [2], in experiment [7] and in experiment [4] was “inactive” in each case. Further, the viability change in experiment [4] was -2.65%.
In the case of `CC(N)C(=O)OC(C)(C)Cc1ccc(Cl)cc1` (stereo not given), the Potency result in experiment [1], in experiment [2], in experiment [7] and in experiment [4] was “inactive” each time. Further, the viability change in experiment [4] turned out to be 7.67%.
For the compound `NC(=O)C1=CN(C2OC(COP(=O)(O)OP(=O)(O)OC[C@H]3O[C@@H](n4cnc5c(N)ncnc54)[C@H](OP(=O)(O)O)[C@@H]3O)C(O)C2O)C=CC1` (stereo not given in full), the Potency entry in experiment [6], in experiment [1], in experiment [2] and in experiment [4] was “inactive” in each case. For the same compound, the viability change in experiment [4] turned out to be 5.72%.
As for `COC(=O)C1=C(C)NC(C)=C(C(=O)OCC(C)C)C1c1ccccc1[N+](=O)[O-]` (stereo not given), the outcome in experiment [8] was inactive.
For the compound `O=C(O)[C@H](CC(=O)N1C[C@H]2CCCC[C@H]2C1)Cc1ccccc1`, in experiment [8], the compound was classed as inactive.
Consider `CCNC(=O)[C@H]1O[C@@H](n2cnc3c(N)nc(NCCc4ccc(CCC(=O)O)cc4)nc32)[C@H](O)[C@@H]1O`, for which the Potency result in experiment [1], in experiment [2], in experiment [3] and in experiment [4] was “inactive” throughout. In addition, in experiment [4], the viability change came out at 0.951%.
As for `O=C(CCCCCN1CCN(c2ccccc2-c2ccccc2)CC1)NC1CCCc2ccccc21` (stereo not given), the Potency entry in experiment [1] and in experiment [3] was “inactive” in each case. The Potency in experiment [2] was 7.08 µM (active).
Regarding `C[N+](C)(C)CCOP(=O)(O)OP(=O)([O-])OC[C@H]1O[C@@H](n2ccc(N)nc2=O)[C@H](O)[C@@H]1O`, the Potency entry in experiment [1], in experiment [2], in experiment [3], in experiment [7] and in experiment [4] was “inactive” each time. Moreover, the viability change in experiment [4] stood at 2.92%.
Take `CSc1nc(N)c2ncn([C@@H]3O[C@H](COP(=O)(O)OP(=O)(O)OP(=O)(O)O)[C@@H](O)[C@H]3O)c2n1`: the Potency result in experiment [3] is “inactive”. In experiment [4], the Potency result was “inactive” and the viability change was -1.62%.
For `Nc1ccn([C@@H]2O[C@H](CO)[C@@H](O)[C@@H]2O)c(=O)n1`, the activation in experiment [5] was -0.125% (inactive).
